High-throughput results (PubChem)
IDE act: human IDE activators in live cells, primary screen, fluorescence polarization, HEK cells, FAbeta-B substrate. FAbeta-B cleavage; 0% vehicle, 100% cell-free pure enzyme wells. activation, % at 5.96 µM. actives 0.073% (n = 340,000). AID 493087, 2011;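 active = activation above the mean of all tested compounds plus 3 SD, set per screening campaign, cut at about 17% in these data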
Cardiac RTF inh: cardiac RTF calcium sensitivity inhibitors, primary screen, biochemical, IANBD-TnC fluorescence, EC70 calcium; Troponin I, cardiac muscle (Homo sapiens) + Troponin T, cardiac muscle (Homo sapiens) + …; AID 493244, 2011; inhibition, % at 7.15 µM; IANBD-labeled cardiac RTF, Ca2+ fluorescence; actives 0.12% (n = 340,000);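 active = inhibition above the mean inhibition of all tested compounds plus 3 SD, cut at about 17% in these data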;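 also: assay run at fixed EC70 calcium of 1.6 mM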
CRFBP-R2 agonist: agonists of CRF-BP/CRF-R2 complex, primary screen, cell-based, HEK293, calcium dye fluorescence, uHTS; CRF-binding protein / CRF receptor 2 complex (human); calcium dye fluorescence (FLIPR); percent of saturating CRF peptide response; activation, % at 13.2 µM; actives 0.46% (n = 350,000);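 active = activation of at least 50%, plus an integration ratio under a set limit after plate pattern correction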;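 also: plate controls were neutral control wells without compound for no effect and CRF at EC100 for full effect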
cardiac RTF act: cardiac RTF calcium sensitivity activators, primary screen, biochemical, IANBD-TnC fluorescence, EC20 calcium | activation, % at 7.2 µM | actives 0.24% (n = 340,000) | IANBD-labeled TnC RTF fluorescence at EC20 calcium; 0% EC20 calcium, 100% full calcium;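 active = activation above the mean over all tested compounds plus 3 SD, cut at about 30% in these data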;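 also: rise in fluorescence read as greater calcium sensitivity of cardiac thin filaments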
CRFBP-R2 block: antagonists of CRF-BP/CRF-R2 complex, primary screen, cell-based, HEK293, calcium dye fluorescence, uHTS. CRF-induced calcium fluorescence. inhibition, % at 11.8 µM. AID 588475, 2011. actives 0.59% (n = 350,000);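 active = inhibition of the ligand-induced calcium signal above about 50% at the single tested concentration, limit read from the data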
IDE cell inh: human IDE inhibitors in live cells, primary screen, fluorescence polarization, HEK cells, FAbetaB substrate | inhibition, % at 5.59 µM | Insulin-degrading enzyme (Homo sapiens), P14735 | FAbetaB cleavage | actives 0.41% (n = 320,000);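 active = percent inhibition above the average of all tested compounds plus 3 SD, set per screening campaign, cut at about 16% in these data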;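 also: IDE supplied by intact live HEK cells; FP after avidin binding of uncleaved biotin substrate so inhibition keeps polarization high; 0% = DMSO wells and 100% = 60 µM reference IDE inhibitor Ii1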
Active calls of the source: *; i = inactive; · = no result given. Sampled rows, rich in hits. Any-hit rate of the full collection: about 1.5%.

SMILES | IDE act | Cardiac RTF inh | CRFBP-R2 agonist | cardiac RTF act | CRFBP-R2 block | IDE cell inh
O=c1[nH]c(=O)n(-c2ccc(F)cc2)c(O)c1/C=C1\C=Nc2ccccc21 | -1 | -11 | 102* | 7 | -47 | 4
CN1C[C@H]2CON(C)[C@H]2C[C@H]1c1cccc(Br)c1 | 1 | -13 | -2 | 1 | 0 | ·
CN1/C(=C\C=C2C(=O)NC(=S)NC2=O)C(C)(C)c2ccccc21 | -204 | i | 215* | 433* | -177 | ·
CC(C)CCC1(CCO)C(=O)NC(=S)NC1=O | 5 | 1 | 1 | -6 | -8 | ·
O=[N+]([O-])c1ccc(N2CCCC(C(F)(F)F)C2)c2ccncc12 (configuration not stated) | -1 | -5 | -3 | 0 | -12 | 2
Cn1cc(C=C2C(=O)NC(=O)NC2=O)c2ccccc21 | 2 | -2 | 59* | 14 | -36 | 0
COC(=O)Cn1cc(/C=C2\C(=O)NC(=O)N(c3ccccc3)C2=O)c2ccccc21 | -3 | -10 | 87* | 5 | -48 | -2
COC(=O)C1=C(c2cccc(C#N)c2)C[C@@H]2CC[C@H]1N2C(=O)N1CCCC1 | 0 | -14 | 0 | 3 | 1 | 6
O=Cc1c(C(=O)O)n(Cc2ccc(Cl)cc2)c2ccccc12 | -24 | -343 | 31 | 320* | -37 | 9
OC1(c2ccccc2)CCNC2CCCCC21 (configuration not stated) | 3 | 5 | 4 | -2 | -21 | 0
Cn1c(O)c(C(=Nc2ccccc2)SCc2ccc(Cl)cc2)c(=O)n(C)c1=O | 5 | -8 | 6 | 5 | -7 | -2
Cc1c2ccncc2c(C)c2c1[nH]c1ccccc12 | 2 | 10 | 101* | 4 | -135 | 8
CN(C)c1ccc(-[n+]2c(-c3ccccc3)cc(-c3ccccc3)cc2-c2ccccc2)cc1 | · | · | 1 | · | -80 | ·
Cc1ccc(-c2cc(-c3ccccc3)cc(-c3ccccc3)[n+]2-c2ccccc2)cc1 | -1 | 4 | 66* | -3 | -94 | 0
NC(Cc1ccc(O)cc1)C(=O)NN=Cc1ccc(N(CCCl)CCCl)cc1 (configuration not stated) | -1 | -1 | 1 | 3 | 60* | ·
Cc1ccc(-c2cc(-c3ccc(C)cc3)[n+](-c3ccccc3)c(-c3ccc(C)cc3)c2)cc1 | 3 | -9 | 60* | 1 | -21 | 3
CCN(CC)c1ccc(N=Cc2c(O)n(CCC3=CCCCC3)c(=O)[nH]c2=O)cc1 | 4 | -10 | 115* | 5 | -132 | 1
N#CC(C#N)=Cc1ccc(-c2ccccc2)o1 | · | · | · | · | · | 0
Nc1cccc2c1Cc1cc([N+](=O)[O-])ccc1-2 | 3 | -3 | 62* | -4 | -86 | ·
COC1C(OC(=O)c2ccc(C)[nH]2)C(O)C(Oc2ccc3c(O)c(NC(=O)c4ccc(O)c(CC=C(C)C)c4)c(=O)oc3c2Cl)OC1(C)C (configuration not stated) | -1 | -1 | 0 | 4 | 19 | 4
c1ccc(C2CC3CC4(CCCC4)N2O3)cc1 (configuration not stated) | 18* | -1 | 4 | -2 | -64 | -1
COc1cccc2c1C(=O)c1c(O)c3c(c(O)c1C2=O)CC(O)(C(C)=NO)CC3OC1CC(N)C(O)C(C)O1 (configuration not stated) | 8 | -206 | 37 | 166* | -18 | ·
COC(=O)C1=C(c2ccc(OC)c(OC)c2)C[C@@H]2CC[C@H]1N2C(=O)NCCNC(C)=O | 0 | -3 | -2 | 7 | 7 | 1
CCC(C)c1ccc(N2C(=O)NC(=O)/C(=C/c3cccn3CCOc3ccc(C)cc3)C2=O)cc1 (configuration not stated) | 0 | -12 | 60* | 1 | -91 | 0
CCC1C2Cc3ccc(O)cc3C1(CC)CCN2C (configuration not stated) | 5 | -5 | -1 | -1 | 17 | ·
SMILES | IDE act | Cardiac RTF inh | CRFBP-R2 agonist | cardiac RTF act | CRFBP-R2 block | IDE cell inh
CCC1(CC)C(=O)N(Cc2ccccc2)C(=O)N(Cc2ccccc2)C1=O | 6 | -4 | 10 | -6 | 87* | -6
CC(C)(C)c1cc(C=C(C#N)C#N)cc(C(C)(C)C)c1O | 2 | 9 | 53* | 2 | 35 | 3
OC12CCCCC1C(c1ccccc1)NCC2 (configuration not stated) | 2 | 3 | 2 | 210* | -24 | 0
CCOC(=O)c1c(/N=C/C2C(=O)NC(=S)NC2=O)sc2c1CCC2 | · | · | 98* | · | -102 | 9
Cc1cccc(C(=O)Nc2ccc3c(c2)CC2(C(=O)N(C)C(=O)N(C)C2=O)C2CCCN32)c1 (configuration not stated) | 4 | 1 | 8 | -4 | -5 | 3
O=c1c2ccccc2nc(/C=C/c2ccc(O)cc2)n1-c1ccccc1O | -32 | -3 | -1 | -3 | -3 | 34*
N[C@@H](Cc1ccccc1)C(=O)N1C[C@H]2C[C@@H](C1)c1cccc(=O)n1C2 | 3 | 4 | -2 | 7 | -3 | 5
S=C(N1CCCCCC1)N1CC1 | 4 | 4 | 6 | -9 | -10 | ·
O=[N+]([O-])c1ccc(N2CCCCC2)c2ncccc12 | 3 | 1 | -2 | 0 | -5 | -9
Oc1ccc(/C=N/NP(=S)(c2ccccc2)c2ccccc2)cc1 | 7 | 10 | -1 | -3 | 52* | 1
CC1CC2C(C(O)CC3(C)C(O)CCC23)C2(C)CCC(=O)C=C12 (configuration not stated) | -2 | -9 | 0 | 3 | -7 | ·
C=CCN1CCC2(C)c3cc(O)ccc3CC1C2C (configuration not stated) | 4 | 11 | 63* | 0 | -68 | 3
CCOc1ccc(N2C(=O)/C(=C/c3ccco3)C(=O)NC2=S)cc1 | 2 | 56* | -2 | -40 | 9 | 2
CC1=CP(=O)(Oc2ccc([N+](=O)[O-])cc2)CC1 (configuration not stated) | · | · | 0 | · | -7 | ·
CC(C)CNP(=S)(c1ccccc1)C(C)(C)C (configuration not stated) | 6 | -1 | -1 | 6 | 66* | -1
CCc1nc2ccccc2c(=O)n1-c1ccccc1OC | 1 | -1 | 1 | -3 | -2 | ·
O=C1NC(=S)SC1=Cc1ccc(N(CCCl)CCCl)cc1 | -36 | -76 | 88* | 94* | -100 | ·
CCN(CC)C(=O)c1ccc(NC(=O)C2=C(C)OCCS2)cc1 | -2 | 2 | -3 | 3 | 4 | 0
CN1CN(c2ccccc2)C2(CCN(CCCSc3ccccc3NC(=O)/C=C/c3ccccc3)CC2)C1=O | 2 | -3 | 95* | -3 | -9 | ·
